Compound activity from PubChem BioAssay.
TrxR1 inh: qHTS Assay for Inhibitors of Mammalian Selenoprotein Thioredoxin Reductase 1 (TrxR1): qHTS. recombinant rTrxR1, NADPH fluorescence consumption, selenite substrate. Potency, µM (series often up to 114 µM), for the others: top-dose activity change, negative = inhibition, hits mostly inhibitors. 390,000 tested, 1% active. AID 588453, 2011; further: potency means the concentration at half of the fitted maximal effect; on the % scale 0 is the no-effect control and ±100 the full control effect; nearly all actives have a fitted effect of over 65% in size
Target sequence (O89049 whole entry, looked up): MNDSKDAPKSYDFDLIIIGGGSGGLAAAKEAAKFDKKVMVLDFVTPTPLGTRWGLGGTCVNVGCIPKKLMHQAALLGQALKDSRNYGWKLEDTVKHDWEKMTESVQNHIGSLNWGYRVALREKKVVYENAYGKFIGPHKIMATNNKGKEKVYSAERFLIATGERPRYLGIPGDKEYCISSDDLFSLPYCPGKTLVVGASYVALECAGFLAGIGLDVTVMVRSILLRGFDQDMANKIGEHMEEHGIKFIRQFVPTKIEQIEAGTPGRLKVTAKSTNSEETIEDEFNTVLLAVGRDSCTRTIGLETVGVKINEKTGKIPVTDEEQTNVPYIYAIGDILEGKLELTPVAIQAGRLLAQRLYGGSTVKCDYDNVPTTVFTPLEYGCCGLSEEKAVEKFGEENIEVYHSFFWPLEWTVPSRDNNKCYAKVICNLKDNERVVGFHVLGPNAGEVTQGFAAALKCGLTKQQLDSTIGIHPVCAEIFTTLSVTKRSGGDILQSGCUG
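Rat TrxR1 (90 nM in the dispensed reagent) was pre-reduced with 400 uM NADPH for 5 min at room temperature, then incubated with compound for 15 min. After 400 uM selenite was added, NADPH fluorescence (Ex 340/Em 450 nm) was followed for 8 min.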
N370S GC mod: qHTS Assay for Inhibitors and Activators of N370S glucocerebrosidase as a Potential Chaperone Treatment of Gaucher Disease; Potency, µM (highest dose often 59.4 µM), for inactives: at the highest dose activity change, negative = inhibition, hits mostly inhibitors; 330,000 tested, 0.092% active; Lysosomal acid glucosylceramidase (Homo sapiens), P04062; N370S GC spleen homogenate, 4MU-glucoside fluorescence; AID 2101, 2009;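 further: potency means the concentration at half of the fitted maximal effect; 0% = full enzyme activity and -100% = no enzyme basal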
Akt phos inh: HTS Assay for Inhibitors of Akt Phophorylation: Primary Screen | activity change, % for hits at 50 µM | AID 651550, 2012 | Neuro2A IGF-stimulated pAkt S473 HTRF, 20 min; hits give low values | 360,000 tested, 0.32% active; in the data active means activity change below about -80%; inconclusive means mostly about -51% to -80%; further: on the % scale 0 is the no-effect control and ±100 the full control effect
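Neuro2A cells in DMEM with 0.5% FBS, overnight at 37 deg C, given compound at single 50 µM final, then IGF (6 nM final) for 20 min at 37 deg C. Lysed; phospho-Akt Ser473 by HTRF after 24 h, 665/615 ratio.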
Pin1 inh: qHTS Assay to Find Inhibitors of Pin1. Peptidyl-prolyl cis-trans isomerase NIMA-interacting 1 (Homo sapiens), Q13526. Pin1 FP peptide displacement, HiFluor488, 10 min. Potency, µM (titrated, usually from 115 µM), for the others: at the highest dose activity, negative = inhibition, usual class: inhibitors. 390,000 tested, 0.009% active. AID 504891, 2011; active means well fitted inhibition curve with a large enough effect in the polarisation, with a control signal flat, not every such curve was filed as active; inconclusive means small, poorly fitted or top-dose-only effect, or effect the other way, or a change in a side signal; inactive means no such curve, though single readings can be large or run the other way; the % refers to the polarisation; further: potency means the concentration at half of the fitted maximal effect; on the % scale 0 is the no-effect control and ±100 the full control effect
TrxR1 substrate: qHTS Assay for Substrates of Mammalian Selenoprotein Thioredoxin Reductase 1 (TrxR1): qHTS. Thioredoxin reductase 1, cytoplasmic (Rattus norvegicus), O89049. purified TrxR1 substrate turnover, NADPH consumption readout. Potency, µM (series often up to 114 µM), without a hit: at the top dose activity change, negative = substrate turnover. 390,000 tested, 0.01% active. AID 588456, 2011; further: potency means the concentration at half of the fitted maximal effect; on the % scale 0 is the no-effect control and ±100 the full control effect; nearly all actives have a fitted effect of over 50% in size
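Rat TrxR1, dispensed at 90 nM, was prereduced with 400 uM NADPH (final) for 5 min at ~22 deg C, then incubated with compound 15 min before 400 uM selenite. A first-read NADPH fluorescence drop versus no-compound background flagged substrates.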
AT treatment: qHTS Assay for Identifying a Potential Treatment of Ataxia-Telangiectasia; F2112 A-T fibroblasts, KAP-1 phosphorylation AlphaLISA; neocarzinostatin DNA damage 30 min before lysis; Potency, µM (titrated, usually from 57.5 µM), without a hit: top-dose activation, hits mostly activators; 320,000 tested, 0.19% active; AID 485349, 2010; further: potency means the concentration at half of the fitted maximal effect; % of control where 0% means no effect; nearly all actives have a fitted effect of over 45% in size
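hTERT-immortalized A-T patient fibroblasts (F2112), 500 cells/well in OPTI-MEM, 1% FBS, got compounds for 60 min, then NCS for 30 min at 37C. Lysates were then assayed for phospho-KAP-1 by AlphaLISA (anti-pKAP1 donor, anti-KAP1 acceptor beads), 6 hr at 25C.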
The depositor's hits bear a star; i = inactive; ? = inconclusive; nt = no result given; [ ] = dose if it differs, or a comment. Shown are actives, neighbours in structure and some others; about 1.4% of the full set was active somewhere. Unless noted, the call rests on the fitted dose curve; in most records, active means well fitted curve in the direction sought with a large enough effect; inconclusive means small, poorly fitted or top-dose-only effect, or another doubt; inactive means no such curve, though single readings can be large; an effect the other way counts as inactive or inconclusive.

SMILES	TrxR1 inh	N370S GC mod	Akt phos inh	Pin1 inh	TrxR1 substrate	AT treatment
COc1ccc(-c2csc(-n3ncc(C(=O)O)c3C(F)(F)F)n2)cc1	12%	-3%	i	0%	-4%	40µM*
Cn1c(SCC(=O)c2ccccc2)nc2cccnc21	-5%	-14%	i	-2%	6%	6%
Cc1ccc(CSc2nc3c(cc2C#N)CCC3)cc1	5%	5%	-85%*	-5%	-3%	-1%
CCc1cccc2c(C(O)(c3c[nH]c4c(CC)cccc34)c3c[nH]c4c(CC)cccc34)c[nH]c12	6%	nt	nt	nt	3%	nt
CCOc1ccccc1NC(=O)c1nc(SCc2ccccc2F)ncc1Cl	8%	nt	nt	nt	2%	nt
CCCCN(CC)C(=O)CSc1c2c(nc3ccc(Cl)cc13)CCCC2	0%	nt	nt	4%	-2%	nt
CCc1cc(C(c2ccccn2)N2CCN(C)CC2)c(NC(=O)c2ccccc2)s1 (stereo not given)	?	14µM*	i	-1%	-4%	-6%
O=C(CSc1ccccc1)Nc1ccncc1	14%[57.1 µM]	-16%	-139%*	-2%	17%[57.1 µM]	-3%
CCOC(=O)c1nnn(-c2nonc2N)c1-c1ccc(OCC)cc1	7%	0%	-112%*	-4%	8%[57.1 µM]	-1%
CCN1CCN(C(CC(C)C)c2nnnn2CS(=O)(=O)c2ccc(C)cc2)CC1 (stereo not given)	13%[57.1 µM]	22µM*	i	-6%	6%[57.1 µM]	2%[11.5 µM]
Nc1ccc(/C=C/c2nc3ccccc3s2)cc1	16%	nt	nt	nt	-7%	nt
NS(=O)(=O)c1ccc(NC(=S)NC(=O)c2cccs2)cc1	11µM*	-11%	i	0%	-1%	2%
Cn1ccnc1C(O)c1cc(C(C)(C)C)c(O)c(C(C)(C)C)c1 (stereo not given)	32µM*	4%	i	-1%	1%	2%
CCn1c2c(c(=O)n3ncc(C(=O)N4CCN(c5ccc(Cl)cc5)CC4)c13)CN(Cc1ccc(OC)cc1)CC2	27%[57.1 µM]	nt	nt	73%	12%[57.1 µM]	nt
Cc1cc2c(s1)c1cnn(Cc3ccc(C)c(F)c3)c(=O)c1n2C	nt	nt	nt	21%	nt	nt
O=C1NC(=S)S/C1=C\C=C\c1ccc([N+](=O)[O-])o1	10µM*	-3%	i	0%	-23%	-9%
COc1ccc2c(c1OC)C(=O)N1c3ccccc3C(=O)N(c3ccccc3F)C21 (stereo not given)	2%	-14%	i	3%	-1%	10%
CN1C/C(=C/c2cccnc2)C(=O)/C(=C/c2cccnc2)C1	10µM*	2%	i	-8%	-11%	17%
CN1CCN(CC#CCC(O)(c2ccccc2)c2ccccc2)CC1	3%[57.1 µM]	-7%	i	-2%	7%[57.1 µM]	40µM*
CCCCCCCCCCCNC(=O)c1ccoc1C	20µM*	0%	i	?	-5%	0%
Cc1onc(-c2ccccc2Cl)c1C(=O)NCc1ccco1	50µM*	0%	i	?	3%	2%
COc1ccc(CCn2c3c(c(=O)[nH]c2=O)C(NC(=O)c2ccccc2OC)(C(F)(F)F)C(=O)N3)cc1OC (stereo not given)	20%	nt	nt	-11%	-3%	nt
COc1cc(OC)cc(-c2csc(N3CCC(C(N)=O)CC3)n2)c1	nt	nt	nt	1%	nt	nt
CCOC(=O)c1ccc(NC(=O)CC2Sc3ncnn3C2=O)cc1 (stereo not given)	1.8µM*	0%	i	22%	11%	3%
